Measured values as given in PubChem BioAssay (NCI).
The panel holds about 79,000 compounds, 15% with a hit somewhere; the sample as a whole holds those more often. Values without a mark were called inactive. The source made the active and inactive calls. Cut-off read from the data, not from the text of the source: active = growth inhibition above about 70%; inactive = the rest.

Tests used:
[1] = NCI Yeast Anticancer Drug Screen. Data for the rad50 strain (AID 155);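 note: 0% = growth of vehicle-only cultures of the same strain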; conditions: S. cerevisiae rad50 strain growth inhibition, stronger effect = higher value
How it was run: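 Readout: growth inhibition relative to vehicle-treated cultures. Compound exposure was carried out in a genetically defined yeast strain deficient in DNA damage repair.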

[2] = NCI Yeast Anticancer Drug Screen. Data for the mec2-1 strain (AID 157); conditions: S. cerevisiae mec2-1 strain, stronger effect = higher value
How it was run: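 Yeast mec2-1 mutant treated with compound. Readout: growth inhibition vs vehicle controls.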

[3] = NCI Yeast Anticancer Drug Screen. Data for the sgs1 mgt1 strain (AID 161);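 note: 0% = growth of cultures given vehicle only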; conditions: S. cerevisiae sgs1 mgt1 strain, stronger effect = higher value
How it was run: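 Test agents were incubated with a DNA-repair-mutant yeast strain. Growth was then read and compared against vehicle-treated controls.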

[4] = NCI Yeast Anticancer Drug Screen. Data for the cln2 rad14 strain (AID 165);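 note: 0% = growth equal to vehicle treated cultures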; conditions: S. cerevisiae cln2 rad14 strain, stronger effect = higher value
How it was run: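 cln2 rad14 yeast strain; compound exposure; growth inhibition read vs vehicle controls.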

[5] = NCI Yeast Anticancer Drug Screen. Data for the bub3 strain (AID 167); conditions: S. cerevisiae bub3 mutant strain, stronger effect = higher value
How it was run: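 Readout: yeast growth inhibition, expressed relative to vehicle-only wells. The test organism is a mutant strain from a panel with lesions in DNA repair or checkpoint genes.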

[6] = NCI Yeast Anticancer Drug Screen. Data for the mlh1 rad18 strain (AID 175); conditions: S. cerevisiae mlh1 rad18 strain growth inhibition, stronger effect = higher value
How it was run: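 Yeast w/ defined DNA-repair lesions; compound exposure; growth vs vehicle controls → % inhibition.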

[7] = at 5.0 µM (retest, dose inferred, filed as 0.5)
[8] = at 50.0 µM (retest, dose inferred, filed as 5.0)

| Compound | growth inhibition [1, 7] [%] | growth inhibition [1, 8] | growth inhibition ([1]; at 50.0 µM) | growth inhibition [2, 7] [%] | growth inhibition [2, 8] | growth inhibition ([2]; at 50.0 µM) | growth inhibition [3, 7] [%] | growth inhibition [3, 8] | growth inhibition ([3]; at 50.0 µM) | growth inhibition [4, 7] [%] | growth inhibition [4, 8] | growth inhibition ([4]; at 50.0 µM) | growth inhibition [5, 7] [%] | growth inhibition [5, 8] | growth inhibition ([5]; at 50.0 µM) | growth inhibition [6, 7] [%] | growth inhibition [6, 8] | growth inhibition ([6]; at 50.0 µM) |
| --- | --- | --- | --- | --- | --- | --- | --- | --- | --- | --- | --- | --- | --- | --- | --- | --- | --- | --- |
| C=C1CC(c2ccc(OCCCN3C(=O)c4ccccc4C3=O)cc2)OC1=O (configuration not stated) | 33 | 71% (active) | 10.1% | 30 | 82% (active) | -3.6% | 28 | 67% | 15% | 23 | 63% | 29.1% | 33 | 80% (active) | 8.8% | 34 | 86% (active) | -6% |
| CCc1cc2nc3c(=O)[nH]c(=O)nc-3n(CCN(CCO)CCO)c2cc1CC | 5 | 3% | 41% | 10 | 27% | 30.6% | 2 | 15% | 55% | 2 | -6% | 37% | 2 | -7% | 18.1% | 2 | 7% | 81.9% (active) |
| COc1cc(C=O)c(Cl)cc1O | 2 | 21% | 55% | 1 | 43% | 67% | 1 | 47% | 90% (active) | -4 | 25% | 60.2% | -2 | 14% | 44.5% | 2 | 34% | 77.8% (active) |
| CN(/N=C\c1cccc([N+](=O)[O-])c1)C(c1cccc([N+](=O)[O-])c1)N(C)/N=C/c1cccc([N+](=O)[O-])c1 (configuration not stated) | -1 | 34% | 43% | -1 | 45% | 48.4% | 2 | 74% (active) | 68.5% | 0 | 17% | 8.75% | -7 | 16% | 16.5% | 0 | 40% | 40.6% |
| c1ccc2c(c1)Cc1cc3ccccc3nc1-2 | 13 | 97% (active) | 96.5% (active) | 18 | 97% (active) | 86.5% (active) | 13 | 98% (active) | 87.1% (active) | -9 | 90% (active) | 92% (active) | 10 | 94% (active) | 89.7% (active) | 28 | 99% (active) | 97.2% (active) |
| O=C1CC(O)CC(=O)C1=C(O)CCCCCCCCCCc1ccccc1 (configuration not stated) | 25 | 41% | 66.4% | 25 | 39% | 85.3% (active) | 36 | 57% | 74.2% (active) | 24 | 33% | 81.5% (active) | 30 | 54% | 85.7% (active) | 40 | 62% | 65.8% |
| COc1cc(/C=C\C(=O)c2cccc(O)c(=O)c2)cc(OC)c1OC | -3 | 53% | 69.1% | 1 | 65% | 50.5% | 16 | 83% (active) | 63.5% | -15 | 50% | 5.6% | 2 | 67% | 65.5% | 7 | 89% (active) | 54.9% |
| CNCCCNc1c2cc(OC)ccc2nc2cccc([N+](=O)[O-])c12 | 9 | 96% (active) | 82.8% (active) | -10 | 97% (active) | 88.2% (active) | 49 | 94% (active) | 78.3% (active) | 41 | 98% (active) | 85.3% (active) | -31 | 52% | 55.5% | 41 | 97% (active) | 78.6% (active) |
| C=CCOC(=O)SC(=S)OCN(C)C | 3 | 98% (active) | 99.2% (active) | -3 | 99% (active) | 99.4% (active) | 1 | 99% (active) | 99.4% (active) | 4 | 99% (active) | 98.6% (active) | -1 | 98% (active) | 99.3% (active) | 1 | 99% (active) | 99.1% (active) |
